What all share (test): Cytotoxic Profiling of Annotated Libraries Using Quantitative High-Throughput Screening (AID 1296008); also: nearly all actives have a fitted effect of over 60% in size
Common to all, as to conditions: Five cell lines viability, CellTiter-Glo ATP luminescence, 48-72 h; max response: active compounds read low
In general terms: Cellular ATP, detected with luciferase, serves as a proxy for viable cell number.

One test has as its system HaCat. A digest of the protocol: (§1)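 Cells exposed to compounds for 48 or 72 hr at 37 degrees Celsius. Viability read as ATP-coupled luminescence with CellTiter-Glo after 10 min at room temperature.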
The next test relates to KB-3-1. In short, it runs like this: as §1
The next test relates to NIH3T3. A digest of the protocol:
as §1

Inconclusive results are not listed. Values without a mark were called inactive. Active and inactive are the calls of the source. Calls follow the shape of the dose curve; as a rule, active = well fitted inhibition curve with a large enough effect; inconclusive = small, poorly fitted or top-dose-only effect; inactive = flat fitted curve, though single readings scatter.
% is scaled to controls: 0 for no effect and ±100 for the full control effect; potency is read from the fitted curve at half-maximal effect.

For `C[C@@H]([C@@H](O)c1ccc(O)cc1)N1CCC(O)(c2ccccc2)CC1`, the results for the max response with HaCat, with KB-3-1 and in the test with NIH3T3 were -0.788%, -1.25% and 1.49%, respectively.
As to `C=CC(C)(O)CC[C@H]1C(=C)CCC2[C@](C)(C(=O)O)CCC[C@@]21C` (some centres not stated), the max response in the test on HaCat was -5.99%; with KB-3-1, 0.39%; in the test on NIH3T3, 2.59%.
For the compound `N[C@H]1Cc2ccccc2N(O)C1=O`, the max response with HaCat is -0.256%; in the test with KB-3-1 it was -13.7%; with NIH3T3, -9.2%.
Consider `C/C(=C\C=C\C(C)C1CCC2(C)C3CCC4C(C)(C)C(=O)CCC45CC35CCC12C)C(=O)O` (configuration not stated), for which the max response was -16.2% with HaCat, -3.21% in the test on KB-3-1 and -13.8% with NIH3T3.
Regarding `O=C(c1ccc2nccnc2c1)N1CCCCC1`, the values for the max response in the test on HaCat and in the test with NIH3T3 were -44.6% and -40.7%, respectively. The compound was called inactive in the test with KB-3-1.
For `Cc1cc(OCc2nnc(SC3CCCC3)n2-c2cccnc2)ccc1-c1ccc(S(C)(=O)=O)cc1`, the results for the Potency in the test on HaCat, in the test with KB-3-1 and with NIH3T3 were 4.61 µM (active), 1.46 µM (active) and 10.3 µM (active), respectively.
For the compound `CC(=O)O[C@]1(C(C)=O)CC[C@H]2[C@@H]3C[C@H](C)C4=CC(=O)C=C[C@]4(C)[C@@]3(F)[C@@H](O)C[C@@]21C`, the max response in the test on HaCat was 3.64%; in the test on NIH3T3, 3.11%. Also, the compound was classed as inactive in the test with KB-3-1.
For `CN[C@H](CC(C)C)C(=O)N[C@H]1C(=O)N[C@@H](CC(N)=O)C(=O)N[C@H]2C(=O)N[C@H]3C(=O)N[C@H](C(=O)N[C@H](C(=O)O)c4cc(O)cc(O)c4-c4cc3ccc4O)[C@H](O[C@H]3C[C@](C)(N)[C@@H](O)[C@H](C)O3)c3ccc(c(Cl)c3)Oc3cc2cc(c3O[C@@H]2O[C@H](CO)[C@@H](O)[C@H](O)[C@H]2O[C@H]2C[C@](C)(NCc3ccc(-c4ccc(Cl)cc4)cc3)[C@@H](O)[C@H](C)O2)Oc2ccc(cc2Cl)[C@H]1O`, the results for the max response with HaCat and in the test on NIH3T3 were -0.936% and 1.69%, respectively. Also, the compound was classed as inactive in the test with KB-3-1.
Consider `C=C(C(=O)O)C1CCC2(C)CCC(O)C(C)(O)C2C1` (configuration not stated), for which the figures for the max response in the test with HaCat, in the test with KB-3-1 and in the test on NIH3T3 were -8.51%, 1.37% and -18.2%, respectively.
For `C=C(C(=O)O)[C@@H]1CC[C@@]2(C)CC[C@H](O)[C@@]2(C(C)=O)C1`, in that order: -0.694%, 2.3% and -3.95%.
Regarding `O=C(c1cn(Cc2cncn2Cc2ccc(Br)cc2)cc1-c1cccc2ccccc12)N1CCOCC1`, the Potency in the test with HaCat was 5.8 µM (active); in the test with KB-3-1 it was 11.6 µM (active); in the test with NIH3T3, 7.31 µM (active).
In the case of `CCOC(=O)C(CCc1ccccc1)NC1CSC(c2cccs2)CN(CC(=O)O)C1=O` (configuration not stated), the max response in the test on HaCat was 1.02%; in the test on NIH3T3 it was -0.887%. For the same compound, the compound was called inactive in the test with KB-3-1.
Take `COC(=O)C1=COC(OC2OC(CO)C(O)C(O)C2O)C2C1C=CC2(O)CO` (configuration not stated): the max response in the test with HaCat is -21.5%; in the test with NIH3T3, 3.54%. In addition, the outcome in the test on KB-3-1 was inactive.
Turning to `O=S(=O)(NC1CCC(c2cc(F)ccc2F)(S(=O)(=O)c2ccc(Cl)cc2)CC1)C(F)(F)F` (configuration not stated), the max response is -23.1% in the test on HaCat, 5.9% in the test on KB-3-1 and -17.1% in the test on NIH3T3.
Turning to `COc1cc(O)c([C@@H](CC(=O)N2CC(C)CC(C)C2)c2ccc3c(c2)OCO3)c(OC)c1` (some centres not stated), the values for the max response with HaCat, in the test on KB-3-1 and with NIH3T3 were -11.1%, -2.57% and -1.6%, respectively.
For `O=C(CCc1ccccc1)N1CCC(O)(Cn2cnc3cc(Cl)ccc3c2=O)CC1`, in that order: -6.79%, -17% and -4.94%.
Take `CC(C)[N+]1(C)C2CCC1CC(OC(=O)C(CO)c1ccccc1)C2` (configuration not stated): the values for the max response with HaCat, in the test with KB-3-1 and with NIH3T3 were -18.4%, -2.64% and -9.66%, respectively.
On the same counts, the results for `C[C@H](C/C=C/C(C)(C)O)[C@H]1CC[C@@]2(C)[C@@H]3[C@@H](O[C@@H]4O[C@H](CO)[C@@H](O)[C@H](O)[C@H]4O)C=C4C(CC[C@H](O)C4(C)C)[C@]3(C=O)CC[C@]12C` (some centres not stated) are -5.49%, 8.11% and 3.81%.
In the case of `C[C@@H]1O[C@@H](O[C@H]2[C@H](OC(=O)[C@]34CCC(C)(C)C[C@H]3C3=CCC5[C@@]6(C)CC[C@H](O[C@@H]7O[C@H](C(=O)O)[C@@H](O)[C@H](O)[C@H]7O[C@@H]7O[C@H](CO)[C@H](O)[C@H](O)[C@H]7O)[C@@](C)(C=O)C6CC[C@@]5(C)[C@]3(C)C[C@H]4O)O[C@H](C)[C@H](O[C@@H]3O[C@H](C)[C@H](O)[C@H](O)[C@H]3O)[C@@H]2O)[C@H](O)[C@H](O)[C@H]1O[C@@H]1OC[C@@H](O)[C@H](O[C@@H]2O[C@H](CO)[C@@H](O)[C@H](O)[C@H]2O)[C@H]1O` (some centres not stated), the max response with HaCat was -0.834%; with KB-3-1, 9.53%; with NIH3T3, 3.95%.

Values taken from PubChem BioAssay (NCATS).
